Compound activity deposited in PubChem BioAssay by Broad Institute.
Most compounds without a hit are left out; they make up all but 3.1% or so of the library.
MITF act = increases MITF-driven TRPM1 promoter luciferase signal. 0.75% of 300,000 active. activation, % at 12.5 µM. SK-MEL-5 TRPM1-promoter luciferase, 24 h; % of positive control, neutral wells = 0;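 active = mean activation of at least 80% with every replicate also reaching 80%; inconclusive = mean reaches 80% but some replicate falls short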
Rtt109 HAT inh = blocks Candida albicans Rtt109/Vps75 acetyltransferase activity | Q5AAJ8 | 0.16% of 330,000 active | purified Rtt109/Vps75, ThioGlo CoA-SH fluorescence, 4 h | inhibition, % at 34.9 µM | AID 540336;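 active = inhibition of at least 50% in every replicate; inconclusive = best replicate reaches 50% inhibition but some replicates fall short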
Target sequence (Q5AAJ8 whole entry, looked up): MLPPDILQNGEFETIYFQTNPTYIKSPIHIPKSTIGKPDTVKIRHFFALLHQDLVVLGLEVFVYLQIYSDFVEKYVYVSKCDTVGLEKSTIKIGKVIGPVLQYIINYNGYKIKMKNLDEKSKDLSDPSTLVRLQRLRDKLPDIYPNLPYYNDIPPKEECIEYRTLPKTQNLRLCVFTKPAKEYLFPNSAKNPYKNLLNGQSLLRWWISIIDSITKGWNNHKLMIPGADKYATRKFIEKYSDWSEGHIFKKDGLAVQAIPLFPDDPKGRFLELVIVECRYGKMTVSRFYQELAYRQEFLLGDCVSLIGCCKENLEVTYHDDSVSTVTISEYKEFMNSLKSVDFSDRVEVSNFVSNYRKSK
esBAF inh = blocks esBAF chromatin remodeling in mouse ES cells; Bmi1-luciferase knock-in reporter, 24 h; 100% = twice the neutral-well signal; reporter increase, % at 12.5 µM; 2% of 350,000 active; in the data active = activation above about 40%; inconclusive = no clear call, values can overlap the other calls;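 note: a rise in the Bmi1 reporter signal indicates esBAF inhibition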
Statin myotox sup = protects C2C12 myotubes from simvastatin toxicity; ATP luminescence, 48 h; scaled: DMSO 0, geranylgeraniol control 100; rescue of ATP level, % at 7.49 µM; 0.78% of 330,000 active; AID 602340;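 active = mean ATP rescue above about 67%, or every replicate alone reaching that limit, limit read from the data, passing the limit was not always enough; inconclusive = no clear call, values can overlap the other calls; inactive = mean under the limit and some replicate under it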;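 note: myotubes were challenged with 10 µM simvastatin during compound exposure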
Wnt act = Wnt/beta-catenin pathway activation. Wnt/beta-catenin reporter cell assay, activator, plate reader. activation, % at 9.35 µM. 1.2% of 300,000 active; in the data active = activation above about 30%, passing the limit was not always enough; inconclusive = no clear call, values can overlap the other calls
Hits are given with their value; i = inactive; ? = inconclusive; nt = no result shown.

SMILES	MITF act	Rtt109 HAT inh	esBAF inh	Statin myotox sup	Wnt act
CCCCOC(=O)c1ccc(-c2ccc(/C=N/NC(=S)NCC)o2)cc1	i	i	46	i	i
O=[N+]([O-])c1ccc(N/N=C/c2ccccc2)c(F)c1	87.3	i	nt	nt	33.9
C[C@@H]1CN([C@@H](C)CO)C(=O)c2cc(C#Cc3cccc(F)c3)cnc2O[C@@H]1CN(C)CC1CC1	nt	nt	nt	i	nt
C[C@H](CO)N1C[C@H](C)[C@H](CN(C)Cc2ccc(C(F)(F)F)cc2)Oc2ccc(NS(=O)(=O)c3ccc(Cl)cc3)cc2CC1=O	nt	nt	i	i	nt
C[C@H](CO)N1C[C@H](C)[C@H](CN(C)C(=O)CC2CC2)Oc2cc(C3=CCCC3)ccc2S1(=O)=O	nt	nt	i	i	nt
Cc1cccc(-c2csc(N)c2C(=O)OC(C)C)c1	i	i	i	116	i
[O-]/[N+](=C\c1ccc(OC(F)F)cc1)c1ccccc1	nt	nt	i	i	nt
COc1ccc(C(=O)CC(=O)c2ccccc2O)cc1OC	i	i	57.1	i	i
COc1cccc(C(=O)/C=C/Nc2cccc(O)c2)c1	i	i	i	i	i
O=C(/C=C/c1cccc2ccccc12)NCCC1=CCCCC1	i	i	i	82	i
CN(CC(=O)Nc1ccc(Cl)cc1)C(=O)c1cccc(S(=O)(=O)N2CCN(Cc3ccccc3)CC2)c1	i	i	i	i	i
O=C(NCC[C@H]1CC[C@H](NS(=O)(=O)c2ccc(F)cc2)[C@@H](CO)O1)Nc1ccc(Cl)cc1	nt	nt	i	i	nt
c1ccc(-c2csc(N3CCSCC3)n2)cc1	i	i	nt	nt	i
Cc1cccnc1NC(=O)Nc1cccc(Cl)c1	91	i	?	i	i
Cc1ccc2nc(-c3ccc(NC(=O)COCC(=O)O)cc3)sc2c1	nt	i	nt	nt	38.2
Cc1nn(-c2ccc(N3CCCCC3)nn2)c(C)c1CCC(=O)Nc1cccc(F)c1	97	i	64	i	i
C[C@H]1CN([C@@H](C)CO)C(=O)c2cc(NC(=O)Cn3cnnn3)ccc2O[C@@H]1CN(C)C(=O)Nc1cccc2ccccc12	nt	nt	i	i	nt
COc1cccc(S(=O)(=O)N[C@H]2C=C[C@@H](CC(=O)NCc3ccncc3)O[C@H]2CO)c1	nt	nt	i	i	nt
Cc1ccc(C2(C)NC(=O)N(CC(=O)Nc3ccc(-c4nc5ccc(C)cc5s4)cc3)C2=O)cc1 (stereo not given)	i	i	nt	nt	37.6
O=C(C[C@H]1CC[C@@H](NC(=O)c2cccnc2)[C@H](CO)O1)NCc1ccncn1	nt	nt	i	i	nt
O=C(N/N=C/c1ccccc1)c1cccc2ccccc12	i	i	nt	nt	i
Cc1ccc(NCc2cccnc2)cc1	i	i	i	i	i
O=C(/C=C/Nc1ccc(Br)cn1)c1cccc(OC(F)F)c1	93.4	i	68.1	i	i
C[C@@H]1CN([C@@H](C)CO)C(=O)c2cc(C#CCc3ccccc3)cnc2O[C@H]1CN(C)C(=O)C1CCCCC1	nt	nt	i	i	nt
C[C@@H]1CN([C@@H](C)CO)C(=O)c2cc(-c3cccc(F)c3)cnc2O[C@@H]1CN(C)C(=O)C1CC1	nt	nt	nt	i	nt
SMILES	MITF act	Rtt109 HAT inh	esBAF inh	Statin myotox sup	Wnt act
C[C@@H]1CN([C@@H](C)CO)C(=O)Cc2cc(NC(=O)Nc3cccc4ccccc34)ccc2O[C@H]1CN(C)Cc1ccc2c(c1)OCO2	nt	nt	i	75	nt
CCOc1cc(C(=O)Nc2nnc(C)s2)cc(OCC)c1OCC	nt	i	i	i	i
Cc1ccc(NC(=O)c2sc(N)nc2C)cc1	i	i	49.9	i	i
CCOC(=O)c1sc(NC(=O)c2cncc(Br)c2)nc1C	nt	nt	nt	nt	i
COc1cc(C)c(Cl)cc1S(=O)(=O)NCCN1CCOCC1	i	i	i	123	nt
COc1ccc(/C=N/Nc2ccc(C(=O)O)cc2)cc1OC	i	i	i	i	33
Cc1c(OCc2ccc(C(=O)O)o2)ccc2c3c(c(=O)oc12)CCC3	i	i	i	i	nt
Cc1cc(C)c2cc(C(=O)Nc3ccccc3)[nH]c2c1	i	i	60	i	i
COc1ccc(S(=O)(=O)N2CC[C@H]3[C@@H](CO)N(C)c4ccc(C5=CCCCC5)cc4[C@H]32)cc1	nt	nt	i	i	nt
CN(C)S(=O)(=O)c1ccc(C(=O)OCCc2ccccc2)cc1	i	i	i	i	i
COc1ccc(NC(=O)N(C)C[C@H]2Oc3c(NC(=O)C4CCOCC4)cccc3C(=O)N([C@@H](C)CO)C[C@@H]2C)cc1	nt	nt	i	i	nt
O=C(Nc1ccc2nn(-c3ccccc3)nc2c1)c1cccnc1	i	i	53	130	i
CN(C(=O)c1ccco1)c1nc(-c2ccc(F)cc2)cs1	80	i	i	i	i
CCOC(=O)c1sc(NC(=O)c2ccc(CC)s2)nc1C	i	i	51	i	nt
C[C@@H]1CN([C@H](C)CO)C(=O)Cc2cc(NC(=O)Cc3cn(C)c4ccccc34)ccc2O[C@@H]1CN(C)C(=O)Nc1ccccc1	nt	nt	i	i	nt
Fc1cccc(F)c1/C=C/c1ccc2ccccc2n1	i	i	nt	nt	nt
CCCNC(=O)NC(=O)CSc1nnc(C)n1N	i	i	i	79.7	i
O=C1CCC(c2ccc3ccccc3c2)O1 (stereo not given)	i	i	i	i	i
Cc1ccc2nc(/C=C/c3cccc(F)c3)ccc2c1	i	i	nt	nt	71
CCOc1ccc(NC(=O)c2cccc3ccccc23)cc1	nt	i	42.6	i	i
Cc1ccc(C(=O)NCC(=O)NCC(c2ccco2)N2CCCCC2)cc1C (stereo not given)	i	56	i	i	i
O=C(CSc1cn(CC(=O)N2CCOCC2)c2ccccc12)N1CCOCC1	i	i	i	i	i
O=C(Nc1ccc2nn(-c3ccccc3)nc2c1)c1ccco1	nt	i	62	i	nt
O=C(NN=Cc1ccc(OC(F)F)cc1)c1ccc(NS(=O)(=O)c2cccs2)cc1	i	i	i	i	51
C=C(C)COc1ccc2oc(C)c(C(=O)OCCOC)c2c1	i	i	i	106	i
SMILES	MITF act	Rtt109 HAT inh	esBAF inh	Statin myotox sup	Wnt act
O=C(C1CCCC1)N1C[C@H]2[C@@H](c3ccccc31)[C@H](CO)N2C(=O)c1cccnc1	nt	nt	i	i	nt
CC1=Nn2c(nnc2-c2n[nH]c3c2CCC3)SC1	i	i	i	i	nt
Cn1cc(/C=C(\C#N)C(=O)Nc2ccccc2O)c2ccccc21	i	i	63.8	i	nt
O=C(N/N=C/c1cccc(F)c1)c1ccc(Cl)cc1	96.0	i	68.8	i	i
CCCCCCOc1ccc(C(CC(=O)NC)C(=O)O)cc1 (stereo not given)	i	i	i	i	i
CCOC(=O)c1[nH]nc(C(=O)c2ccc(Br)cc2)c1O	nt	i	54	i	nt
CC(=O)c1cccc(OCc2cc(C(=O)N3CC4C[C@@H]5CC3C[C@H](C4)C5)no2)c1	i	i	i	i	i
Oc1ccc(Br)cc1/C=N/N1CCCCC1	110	i	nt	nt	i
